The assay in a line: NCI Yeast Anticancer Drug Screen. Data for the mlh1 strain (AID 171).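 Further: 0% = growth of vehicle-treated control cultures of the same strain.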 Conditions: S. cerevisiae mlh1 strain growth inhibition, stronger effect = higher value. The protocol: Growth inhibition of yeast strains with defined genetic alterations is measured as a screen for potential anti-cancer activity. Selected strains with alterations in DNA damage repair or cell cycle control were exposed to compounds and growth inhibition was measured relative to vehicle treated controls. The strain used in this assay is mlh1

The structures appear in SMILES notation. About 79,000 compounds went through this panel and 15% of them were active in at least one assay; those are over-represented in the sample as a whole. A number with no mark means an inactive call. Activity calls are given as the source filed them. No stated cut-off is given here; in the data, active means growth inhibition above about 70%; inactive means the rest.

In the case of `Nc1ccc2c(c1)C(=O)c1cccc(N)c1C2=O`, the growth inhibition runs as follows: (at 1.2 µM) 0%; (at 3.7 µM) 7%; (at 11.0 µM) 32%; (at 33.0 µM) 74% (active); (at 100.0 µM) 85% (active).
The like results for `O=C(CCCN1CCC2(CC1)CC(=O)N(N1CCCCCC1)C2=O)c1ccc(F)cc1` were, in that order, 25%, 30%, 41%, 52% and 63%.
Regarding `Cc1ccc(-c2ccc(Nc3c4ccccc4nc4ccccc34)cc2)cn1`, the growth inhibition (at 1.2 µM) was 5%; the growth inhibition (at 3.7 µM) was 2%; the growth inhibition (at 11.0 µM) was 18%; the growth inhibition (at 33.0 µM) was 88% (active); the growth inhibition (at 100.0 µM) is 72% (active).
The corresponding values for `c1ccc2c(c1)sc1nc3ccncc3nc12` are -5%, -1%, 1%, 8% and 12%.
The corresponding values for `FC(F)(F)c1nc2nc(Cl)c(Cl)nc2n1CCCN1CCOCC1` are 1%, 6%, 14%, 38% and 35%.
Turning to `CC1OCC2OC(C)OC(C3C4=C(CC(C)(C)CC4=O)OC4=C3C(=O)CC(C)(C)C4)C2O1` (stereo not given), the growth inhibition (at 1.2 µM) is 1%; the growth inhibition (at 3.7 µM) was 2%; the growth inhibition (at 11.0 µM) is 4%; the growth inhibition (at 33.0 µM) was 8%; the growth inhibition (at 100.0 µM) was 25%.
In the case of `CCN(CC)CC[n+]1ccc2c(C)c3[nH]c4ccc(O)cc4c3c(C)c2c1`, the growth inhibition is -4% (at 1.2 µM); 3% (at 3.7 µM); 1% (at 11.0 µM); 9% (at 33.0 µM); 68% (at 100.0 µM).
The corresponding values for `CC(=O)OCc1ccc(O)c(C=O)c1` are 0%, -7%, -5%, 24% and 30%.

The record behind these values is PubChem BioAssay (NCI).
